# Data published in the supplement of paper PMC8728848.
# The full list was thinned out, with the strongest signals kept by preference.
# B1: STA (Solanum tuberosum), Q9S8M0 (protein)
# chain: NASPPSPSPLPYPQCGMKKGGGKCIKTGECCSIWGWCGTTNAYCSPGYCQKQCPGPYPEGRCGWQANGKSCPTGTGQCCSNGGWCGTTSDYCASKNCQSQCKLPSPPPPPPPPSPPPPSPPSPPPPSPPPPPPPSPPPPSPPPPSPSPPPPPASPPPPPPALPYPQCGIKKGGGKCIKTGECCSIWGWCGTTNAYCSPGYCQKQCPGPYPEGRCGWQANGKSCPTGTGHCCSNAGWCGTTSDYCAPVNCQAQCNTTTLTSPIKNRMRGIESFMLNVV
# B2: RNase 1 (Bos taurus), P61823 (protein)
# chain: MALKSLVLLSLLVLVLLLVRVQPSLGKETAAAKFERQHMDSSTSAASSSNYCNQMMKSRNLTKDRCKPVNTFVHESLADVQAVCSQKNVACKNGQTNCYQSYSTMSITDCRETGSSKYPNCAYKTTQANKHIIVACEGNPYVPVHFDASV
# Columns and labels:
# Assay in all cases: glycan array binding signal (z-score within array); higher = stronger binding
# Conditions in all cases: glycan notation: IUPAC condensed, linker removed
# [1] = biological target: Fuc(a1-2)Gal(b1-3)GalNAc
# How it was run: (§1)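 The binding signal is a Z-score computed within each array and averaged over linkers. Arrays of the same protein sequence at different concentrations or buffers were also averaged together. Data originate from 3228 arrays in the Consortium for Functional Glycomics database, kept only where the protein sequence was available.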
# [2] = biological target: Fuc(a1-2)Gal(b1-4)GlcNAc
# How it was run: as §1
# [3] = biological target: Fuc(a1-2)Gal(b1-4)GlcNAc(b1-3)Gal(b1-4)GlcNAc
# How it was run: as §1
# [4] = biological target: Fuc(a1-2)[Gal(a1-3)]Gal(b1-4)[Fuc(a1-3)]GlcNAc
# How it was run: as §1
# [5] = biological target: Gal(b1-3)GalNAc(b1-4)Gal(b1-4)Glc
# How it was run: as §1
# [6] = biological target: Gal(b1-3)[Fuc(a1-4)]GlcNAc(b1-3)Gal(b1-4)GlcNAc
# How it was run: as §1
# [7] = biological target: Gal(b1-4)Glc
# How it was run: as §1
# [8] = biological target: Gal(b1-4)GlcNAc(b1-3)Gal(b1-4)Glc
# How it was run: as §1
# [9] = biological target: Gal(b1-4)GlcNAc(b1-3)Gal(b1-4)GlcNAc(b1-3)Gal(b1-4)GlcNAc
# How it was run: as §1
# [10] = biological target: Gal(b1-4)GlcNAc(b1-3)GalNAc
# How it was run: as §1
# [11] = biological target: GlcNAc(b1-4)GlcNAc(b1-4)GlcNAc(b1-4)GlcNAc(b1-4)GlcNAc(b1-4)GlcNAc
# How it was run: as §1
# [12] = biological target: Neu5Ac(a2-3)Gal(b1-3)[Fuc(a1-4)]GlcNAc(b1-3)Gal(b1-4)[Fuc(a1-3)]GlcNAc
# How it was run: as §1
# [13] = biological target: Neu5Ac(a2-3)GalNAc(b1-4)GlcNAc
# How it was run: as §1
# [14] = biological target: Neu5Ac(a2-6)Gal(b1-4)GlcNAc(b1-3)Gal(b1-4)[Fuc(a1-3)]GlcNAc(b1-3)Gal(b1-4)[Fuc(a1-3)]GlcNAc
# How it was run: as §1
# [15] = biological target: Neu5Gc(a2-3)Gal(b1-3)[Fuc(a1-4)]GlcNAc
# How it was run: as §1
# [16] = biological target: Neu5Gc(a2-3)Gal(b1-4)Glc
# How it was run: as §1
# [17] = biological target: Fuc(a1-2)Gal(b1-3)GalNAc(b1-3)Gal(a1-4)Gal(b1-4)Glc
# How it was run: as §1
# [18] = biological target: Gal(a1-4)Gal(b1-4)Gal
# How it was run: as §1
# [19] = biological target: Gal(a1-4)Gal(b1-4)GalNAc
# How it was run: as §1
# [20] = biological target: Gal(b1-3)GalNAc(b1-3)Gal(b1-4)Glc
# How it was run: as §1
# [21] = biological target: Gal(b1-4)Glc6S
# How it was run: as §1
# [22] = biological target: Gal6S(b1-4)Glc
# How it was run: as §1
# [23] = biological target: Man(a1-2)Man(a1-2)Man(a1-3)[Man(a1-2)Man(a1-6)[Man(a1-3)]Man(a1-6)]Man(b1-4)GlcNAc(b1-4)GlcNAc
# How it was run: as §1
# [24] = biological target: Man(a1-3)[Man(a1-6)]Man
# How it was run: as §1
# [25] = biological target: Neu5Ac(a2-3)Gal(b1-3)GalNAc6S
# How it was run: as §1
# [26] = biological target: Neu5Ac(a2-3)Gal(b1-4)GlcNAc(b1-3)Gal(b1-4)[Fuc(a1-3)]GlcNAc
# How it was run: as §1
# [27] = biological target: Neu5Ac(a2-3)GalNAc
# How it was run: as §1
# [28] = biological target: Neu5Gc(a2-6)Gal(b1-4)GlcNAc
# How it was run: as §1
binder,measurement,setting,value
B1,glycan array binding signal (z-score),[1],-0.582
same,glycan array binding signal (z-score),[2],2.12
same,glycan array binding signal (z-score),[3],2.12
same,glycan array binding signal (z-score),[4],-0.593
same,glycan array binding signal (z-score),[5],-0.595
same,glycan array binding signal (z-score),[6],-0.584
same,glycan array binding signal (z-score),[7],-0.586
same,glycan array binding signal (z-score),[8],1.35
same,glycan array binding signal (z-score),[9],2.26
same,glycan array binding signal (z-score),[10],-0.564
same,glycan array binding signal (z-score),[11],2.18
same,glycan array binding signal (z-score),[12],-0.589
same,glycan array binding signal (z-score),[13],2.22
same,glycan array binding signal (z-score),[14],-0.578
same,glycan array binding signal (z-score),[15],-0.58
same,glycan array binding signal (z-score),[16],-0.591
B2,glycan array binding signal (z-score),[1],-0.157
same,glycan array binding signal (z-score),[17],1.93
same,glycan array binding signal (z-score),[3],-0.225
same,glycan array binding signal (z-score),[18],7.93
same,glycan array binding signal (z-score),[19],8.87
same,glycan array binding signal (z-score),[20],0.641
same,glycan array binding signal (z-score),[21],-0.14
same,glycan array binding signal (z-score),[10],-0.22
same,glycan array binding signal (z-score),[22],-0.073
same,glycan array binding signal (z-score),[23],-0.153
same,glycan array binding signal (z-score),[24],-0.147
same,glycan array binding signal (z-score),[25],-0.195
same,glycan array binding signal (z-score),[26],-0.22
same,glycan array binding signal (z-score),[27],-0.24
same,glycan array binding signal (z-score),[28],-0.201
